Source: PubChem BioAssay
GLP1R cytotox – cytotoxicity in counter-screen for GLP-1R inverse agonists | HEK293 cAMP-luciferase reporter cells, luminescence, 24 h | Potency, µM (titrated, usually from 38.3 µM), most hits filed as inhibitors | 410,000 tested, 0.13% active;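 further: loss of luciferase light is scored as toxicity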
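Compound-treated cells are incubated 24 hr at 37 deg C under 5% CO2 after a 12 hour attachment period, then luciferase detection reagent is added and luminescence is measured following 12 min at room temperature; lowered signal indicates toxicity.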
GLP1R ag – activates the human GLP-1 receptor; HEK293 GLP-1R CRE-luciferase, luminescence, 4-6 h; cells express a hypersensitive GLP-1R form; Potency, µM (doses to about 45.6 µM), usual class: activators; 380,000 tested, 0.007% active; AID 624172
Target sequence (P43220 whole entry, looked up): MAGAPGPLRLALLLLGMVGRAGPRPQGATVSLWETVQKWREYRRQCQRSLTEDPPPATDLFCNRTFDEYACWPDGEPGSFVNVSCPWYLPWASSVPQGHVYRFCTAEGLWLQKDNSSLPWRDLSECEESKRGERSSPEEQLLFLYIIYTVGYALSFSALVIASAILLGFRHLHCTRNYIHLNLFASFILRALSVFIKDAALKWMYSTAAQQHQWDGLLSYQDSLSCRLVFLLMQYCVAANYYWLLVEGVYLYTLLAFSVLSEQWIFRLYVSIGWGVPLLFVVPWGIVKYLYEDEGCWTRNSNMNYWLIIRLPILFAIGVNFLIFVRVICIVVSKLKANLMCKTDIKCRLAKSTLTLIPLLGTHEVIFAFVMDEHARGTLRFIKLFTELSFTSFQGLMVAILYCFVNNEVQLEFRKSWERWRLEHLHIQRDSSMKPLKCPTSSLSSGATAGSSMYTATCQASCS
GLP-1R inv ag – inverse agonists of human GLP-1 receptor. P43220. HEK293 GLP-1R CRE-luciferase, luminescence, 24 h; GLP-1R form is constitutively active. Potency, µM (series often up to 38.3 µM), most hits filed as inhibitors. 410,000 tested, 1.6% active. AID 624417; further: nearly all actives have a fitted effect of over 55% in size
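Assay principle: reduced luminescence from a cAMP-responsive reporter in HEK293 cells co-expressing a constitutively active GLP-1R. Conditions: 24 hr compound incubation, 37 deg C, 5% CO2.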
Mito fusion yeast – blocks mitochondrial division or promotes mitochondrial fusion; S. cerevisiae fusion-defective mutant growth rescue, CellTiterGlo 48 h; Potency, µM (top dose mostly 46.1 µM), hits mostly activators; 320,000 tested, 0.23% active; AID 485298; further: nearly all actives have a fitted effect of over 45% in size
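Growth-rescue viability read-out: after 48 h at the non-permissive 37C in glycerol/ethanol YPEG, yeast mitochondrial fusion mutants are measured by CellTiterGlo luminescence; compounds (23 nl pinned per well) restoring growth score as division inhibitors or fusion activators.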
BRCA1 expr up – BRCA1 expression activation; MCF7-BRCA1-FFLuc reporter, luminescence, 48 h; response scale: scaled: vehicle 0%, 10 µM genistein 100%; Potency, µM (doses to about 46.1 µM), most hits filed as activators; 380,000 tested, 1.1% active; AID 624202; further: nearly all actives have a fitted effect of over 80% in size
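Quantitative HTS in MCF7 cells stably reporting BRCA1 expression via firefly luciferase. Compound treatment lasts 48 h at 37 °C in phenol-red free MEM. Activation is expressed relative to genistein at 10 microM and DMSO.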
Each line names hits and unclear results; the compound was inactive in the other large screens. Only some compounds are listed: those with a hit (about 2.8% of all), similar ones and a draw of the others. The call rests on the fitted dose curve; in most records, active means well fitted curve in the direction sought with a large enough effect; inconclusive means small, poorly fitted or top-dose-only effect, or another doubt; inactive means no such curve, though single readings can be large; an effect the other way counts as inactive or inconclusive.

O=C(COc1ccccc1[N+](=O)[O-])N/N=C/c1ccccn1	none
O=C(Nc1ccc(N2CCCC2)c(Cl)c1)c1ccc(Br)o1	GLP-1R inv ag inconclusive, BRCA1 expr up 4µM
CC1(C(=O)NCc2ccc(F)c(F)c2)Cc2c(-c3cccc(C(F)(F)F)c3)ccnc2O1 (centres undefined)	GLP-1R inv ag 10µM (no result: Mito fusion yeast)
CC(C)(C)OC(=O)NCCCCCNC(=O)c1[nH]cnc1C(=O)Nc1cccc(Cl)c1	none
O=c1n(Cc2ccccc2Cl)nc2n1-c1ccccc1SC2	GLP-1R inv ag inconclusive, BRCA1 expr up 11µM
Cn1c(=O)[nH]c2nnc(-c3ccc(Cl)c(Cl)c3)nc2c1=O	GLP-1R inv ag inconclusive, Mito fusion yeast 2.5µM
Cc1ccc(C2(C)CC(C)(C)N(C(=O)CSc3nnc(C)s3)c3ccccc32)cc1 (centres undefined)	GLP-1R inv ag inconclusive, Mito fusion yeast inconclusive
O=C(Oc1cccc2ccccc12)c1ccco1	none
CCSc1nnc(NC(=O)c2cc(C)oc2C)s1	BRCA1 expr up inconclusive
Cc1nc(-c2ccccc2)nn1-c1ccc([N+](=O)[O-])cc1	BRCA1 expr up 5µM (no result: Mito fusion yeast)
COc1ccccc1CN1CC(C(=O)N(C)CCOc2ccccc2)CCC1=O (centres undefined)	none
N/C(=N\OC(=O)C1CCCCC1)c1ccccn1	BRCA1 expr up 11µM
COc1ccc(-c2[nH]ncc2-c2ccc(Cl)cc2)c(O)c1	GLP-1R inv ag inconclusive
CC(C)C[C@@H](C(=O)NCc1ccco1)N1C(=O)N2CCc3c([nH]c4ccccc34)[C@@]2(C)C1=O	GLP-1R inv ag 10µM
COc1ccc(C(C)=O)cc1CSc1nnc(Nc2ccc(C)cc2C)s1	GLP-1R inv ag inconclusive, Mito fusion yeast 16µM
COc1ccc(NC(=O)Cn2nnc(-c3ccccc3NS(=O)(=O)c3ccccc3)n2)cc1	GLP-1R inv ag 7.1µM
COc1cccc(C(=O)Nc2nnc(-c3ccccc3)s2)c1OC	BRCA1 expr up 1.78µM
CC1CCN(C(=O)CCc2nnc(-c3ccccc3)o2)CC1	BRCA1 expr up 12.6µM
Cc1ccc(OCc2cc(C(=O)NCCc3cccnc3)no2)cc1C	GLP-1R inv ag inconclusive, BRCA1 expr up 11µM
O=S1(=O)CCN=C2SC3=C(CCCC3)N21	none
CC(C1CC2CCC1C2)N1CC(O)=C(c2nc3ccccc3[nH]2)C1=N (centres undefined)	GLP-1R inv ag inconclusive
Cc1oc(C(C)(C)C)cc1C(=O)N1CCN(C(c2ccccc2)c2ccccc2)CC1	GLP-1R inv ag 7.9µM
O=C1OCCC1Sc1nc2ccccc2c(=O)n1-c1ccc(F)cc1 (centres undefined)	none
O=C(Nc1cccc(-c2nc3ncccc3o2)c1)c1cc2ccccc2o1	GLP1R cytotox inconclusive, GLP-1R inv ag inconclusive, Mito fusion yeast 13µM
N/C(=N\OC(=O)c1ccco1)c1ccc(Br)cc1	BRCA1 expr up 2.5µM
CCOC(=O)c1cnc(SCC(C)C)nc1N	BRCA1 expr up 7.9µM
c1ccc(COc2ccc(OCCn3cncn3)cc2)cc1	GLP-1R inv ag inconclusive
Fc1ccccc1Nc1nc(Cl)nc(Cl)n1	none
COc1c(C)cc(C(O)c2ncc(-c3cccc4ccccc34)[nH]2)cc1C (centres undefined)	GLP-1R inv ag inconclusive (no result: Mito fusion yeast)
CC(C)(C)Sc1ccc2nc3c(n2c1)CCCC3	GLP1R cytotox inconclusive, GLP1R ag inconclusive, GLP-1R inv ag 10µM
Brc1ccc(CNc2ccc3ncccc3c2)cc1	BRCA1 expr up 8.9µM
Fc1ccc(COc2ccc(-c3nnco3)cc2)c(Cl)c1	GLP1R ag inconclusive, Mito fusion yeast inconclusive, BRCA1 expr up 8.9µM
C=CCN1C(=NC(=O)COc2ccc(Cl)cc2)SC2CS(=O)(=O)CC21 (centres undefined)	none
CCOc1ncccc1C(=O)Nc1nnc(C2CC2)s1	none
O=C(Cc1ccccc1)NNc1ccc2ccccc2c1	GLP-1R inv ag 0.562µM
Cc1ccccc1C(=O)Nc1cccc(NC(=O)c2ccc(C(C)(C)C)cc2)c1	GLP-1R inv ag 7.9µM (no result: GLP1R ag, Mito fusion yeast, BRCA1 expr up)
COc1cc(SC)ccc1C(=O)N1CCC(Cc2ccccc2)CC1	Mito fusion yeast 21µM (no result: GLP1R cytotox, GLP1R ag, GLP-1R inv ag, BRCA1 expr up)
CCOC(=O)C1(Cc2cccc(OC)c2)CCN(Cc2ccc(C)s2)CC1	GLP1R cytotox inconclusive, GLP-1R inv ag 10µM
Cc1ccccc1NC(=O)CSc1nc2ccc(NC(=O)c3cccs3)cc2s1	none (no result: GLP1R ag, Mito fusion yeast)
CC(=O)c1c(C)nn(CC(=O)NC2CCCN(Cc3ccc(CC(C)C)cc3)C2)c1C (centres undefined)	GLP-1R inv ag 11µM
